Data taken from PubChem BioAssay AID1159580 (chemical genetic matrix, 2015).
Values joined by “and” are separate entries in the source; they are usually repeats but may differ in a detail not shown here. Equal values may be shown once. The campaign covered roughly 5,500 compounds. About 2,000 (36%) were called active. Not shown: some 18% with an inconclusive outcome. The list shows a part of the results. A number with no mark means an inactive call. No stated cut-off is given here; in the data, active means normalized growth mostly below about 0.91 (no sharp cut-off); inconclusive means no clear call, values can overlap the other calls; inactive means mostly above about 0.92.

Experiment: chemical genetic growth profiling, strain panel (AID 1159580);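 further: tested at 20 µM; growth read once vehicle control cultures reached saturation at 30 °C; 1 = growth at the plate median or of vehicle wells; lower values mean less growth of the strain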
Conditions: S. cerevisiae deletion strains, growth OD

## COc1cc(OC)c2c(OC)c(-c3ccc4c(c3)OCO4)c(=O)oc2c1
Locus YAL013W, strain DEP1, hits give low values
  normalized growth: 0.982
Locus YAL021C, strain ccr4, hits give low values
  normalized growth: 0.968
Locus YAL026C, strain drs2, hits give low values
  normalized growth: 0.957
Locus YAL030W, strain snc1, hits give low values
  normalized growth: 0.975
Locus YBL061C, strain skt5, hits give low values
  normalized growth: 0.955
Locus YBR009C, strain hhf1, hits give low values
  normalized growth: 0.934
Locus YBR021W, strain FUR4, hits give low values
  normalized growth: 0.975
Locus YBR023C, strain chs3, hits give low values
  normalized growth: 0.943
Locus YBR171W, strain sec66, hits give low values
  normalized growth: 1
Locus YBR229C, strain ROT2, hits give low values
  normalized growth: 0.987
Locus YBR231C, strain swc5, hits give low values
  normalized growth: 0.954
Locus YBR279W, strain paf1, hits give low values
  normalized growth: 0.969
Locus YCL011C, strain gbp2, hits give low values
  normalized growth: 0.966
Locus YCL016C, strain dcc1, hits give low values
  normalized growth: 0.969
Locus YCL029C, strain bik1, hits give low values
  normalized growth: 0.995
Locus YCL061C, strain MRC1, hits give low values
  normalized growth: 0.985
Locus YCL069W, strain vba3, hits give low values
  normalized growth: 1.01
Locus YCR088W, strain abp1, hits give low values
  normalized growth: 0.988
Locus YDL005C, strain med2, hits give low values
  normalized growth: 0.983
Locus YDL035C, strain GPR1, hits give low values
  normalized growth: 0.987
Locus YDL040C, strain nat1, hits give low values
  normalized growth: 0.971
Locus YDL074C, strain BRE1, hits give low values
  normalized growth: 0.93
Locus YDL101C, strain DUN1, hits give low values
  normalized growth: 0.982
Locus YDL134C, strain PPH21, hits give low values
  normalized growth: 0.986
Locus YDL185W, strain tfp1, hits give low values
  normalized growth: 0.996
Locus YDL192W, strain arf1, hits give low values
  normalized growth: 0.979
Locus YDR001C, strain nth1, hits give low values
  normalized growth: 0.98
Locus YDR069C, strain doa4, hits give low values
  normalized growth: 0.982
Locus YDR101C, strain arx1, hits give low values
  normalized growth: 0.975
Locus YDR137W, strain rgp1, hits give low values
  normalized growth: 0.777 (active)
Locus YDR150W, strain NUM1, hits give low values
  normalized growth: 1.01
Locus YDR159W, strain sac3, hits give low values
  normalized growth: 0.951
Locus YDR162C, strain NBP2, hits give low values
  normalized growth: 0.973
Locus YDR195W, strain ref2
  normalized growth: 1.05
Locus YDR297W, strain sur2, hits give low values
  normalized growth: 0.974
Locus YDR318W, strain mcm21, hits give low values
  normalized growth: 0.976
Locus YDR334W, strain swr1, hits give low values
  normalized growth: 0.983
Locus YDR335W, strain msn5, hits give low values
  normalized growth: 1.01
Locus YDR388W, hits give low values
  normalized growth: 0.972
Locus YDR392W, strain spt3, hits give low values
  normalized growth: 0.477 (active)
Locus YDR502C, strain sam2, hits give low values
  normalized growth: 0.956
Locus YEL003W, strain gim4, hits give low values
  normalized growth: 0.971
Locus YEL037C, strain rad23, hits give low values
  normalized growth: 0.986
Locus YEL061C, strain CIN8 (second series), hits give low values
  normalized growth: 1
Locus YEL061C, strain CIN8, hits give low values
  normalized growth: 0.996
Locus YER015W, strain faa2, hits give low values
  normalized growth: 0.96
Locus YER016W, strain bim1, hits give low values
  normalized growth: 0.974
Locus YER110C, hits give low values
  normalized growth: 0.972
Locus YER111C, strain swi4, hits give low values
  normalized growth: 1.02
Locus YER155C, strain BEM2 (second series), hits give low values
  normalized growth: 0.897
Locus YER155C, strain BEM2, hits give low values
  normalized growth: 0.988
Locus YER167W, strain BCK2, hits give low values
  normalized growth: 0.99
Locus YFR010W, strain ubp6, hits give low values
  normalized growth: 1.01
Locus YGL078C, strain dbp3, hits give low values
  normalized growth: 0.99
Locus YGL086W, strain mad1, hits give low values
  normalized growth: 0.976
Locus YGL167C, strain pmr1, hits give low values
  normalized growth: 0.963
Locus YGL173C, strain kem1, hits give low values
  normalized growth: 0.98
Locus YGL227W, strain vid30, hits give low values
  normalized growth: 1
Locus YGL240W, strain doc1, hits give low values
  normalized growth: 0.941
Locus YGL248W, strain PDE1, hits give low values
  normalized growth: 0.985
Locus YGL253W, strain hxk2, hits give low values
  normalized growth: 0.936
Locus YGR078C, strain PAC10, hits give low values
  normalized growth: 0.962
Locus YGR135W, strain pre9, hits give low values
  normalized growth: 0.931
Locus YGR229C, strain SMI1, hits give low values
  normalized growth: 0.921
Locus YGR252W, strain gcn5, hits give low values
  normalized growth: 0.903
Locus YHR013C, strain ard1, hits give low values
  normalized growth: 0.962
Locus YHR027C, strain rpn1, hits give low values
  normalized growth: 0.999
Locus YHR030C, strain SLT2, hits give low values
  normalized growth: 0.993 and 0.954
Locus YHR079C, strain IRE1 (second series), hits give low values
  normalized growth: 0.976
Locus YHR079C, strain IRE1, hits give low values
  normalized growth: 0.948
Locus YHR094C, strain hxt1, hits give low values
  normalized growth: 0.994
Locus YHR129C, strain ARP1, hits give low values
  normalized growth: 0.989
Locus YHR142W, strain chs7, hits give low values
  normalized growth: 0.882
Locus YHR200W, strain rpn10, hits give low values
  normalized growth: 0.981
Locus YIL066C, strain RNR3, hits give low values
  normalized growth: 0.982
Locus YIL073C, strain SPO22, hits give low values
  normalized growth: 0.978
Locus YIL125W, strain kgd1, hits give low values
  normalized growth: 0.997
Locus YIR030C, strain dcg1, hits give low values
  normalized growth: 0.975
Locus YJL092W, strain hpr5, hits give low values
  normalized growth: 0.994
Locus YJL095W, strain BCK1 (second series), hits give low values
  normalized growth: 0.97
Locus YJL095W, strain BCK1, hits give low values
  normalized growth: 0.915 and 0.957
Locus YJL115W, strain asf1, hits give low values
  normalized growth: 1
Locus YJL129C, strain trk1, hits give low values
  normalized growth: 0.97
Locus YJL134W, strain LCB3, hits give low values
  normalized growth: 0.991
Locus YJL154C, strain vps35, hits give low values
  normalized growth: 0.993
Locus YJL164C, strain tpk1, hits give low values
  normalized growth: 0.946
Locus YJL166W, strain qcr8, hits give low values
  normalized growth: 0.931
Locus YJL168C, strain set2, hits give low values
  normalized growth: 0.976
Locus YJL187C, strain SWE1 (second series), hits give low values
  normalized growth: 0.977
Locus YJL187C, strain SWE1, hits give low values
  normalized growth: 0.971
Locus YJR043C, strain POL32, hits give low values
  normalized growth: 1.01
Locus YJR066W, strain TOR1, hits give low values
  normalized growth: 0.95
